Laboratory results as given in article PMC11062922 (Nature Chemical Biology, 2023).
Where two headings read alike, the source gives them in different places.

Legend:
Design in all cases: species or system human, MV4-11 + K-562 + COLO205 + SK-N-BE2 + OVCAR-8
AXL = settings: read-out: apparent Kd, n = 1
CSK = settings: read-out: apparent Kd, n = 1
EPHA1 = settings: read-out: apparent Kd, n = 1
EPHB3 = settings: read-out: apparent Kd, n = 1
FYN = settings: read-out: apparent Kd, n = 1
LYN = settings: read-out: apparent Kd, n = 1
MTOR = settings: read-out: apparent Kd, n = 1
PIK3CG = settings: read-out: apparent Kd, n = 1
RIPK2 = settings: read-out: apparent Kd, n = 1
ULK1 = settings: read-out: apparent Kd, n = 1
ULK3 = settings: read-out: apparent Kd, n = 1
TGFBR2 = settings: read-out: apparent Kd, n = 1
CDC42BPA = settings: read-out: apparent Kd; compound concentrations: 100 nM and 1000 nM (sheet 'Samples'), CATDS: 3.9597453798327397E-3; n = 1
CDC42BPG = settings: read-out: apparent Kd; compound concentrations: 100 nM and 1000 nM (sheet 'Samples'), CATDS: 5.4078712502347798E-3; n = 1
CDK9 = settings: read-out: apparent Kd; compound concentrations: 100 nM and 1000 nM (sheet 'Samples'), CATDS: 4.5836362442514197E-3; n = 1
CIT = settings: read-out: apparent Kd, n = 1
IRAK3 = settings: read-out: apparent Kd, compound concentrations: 100 nM and 1000 nM (sheet 'Samples'), n = 1
PRKG1 = settings: read-out: apparent Kd, n = 1
ROCK1 = settings: read-out: apparent Kd; compound concentrations: 100 nM and 1000 nM (sheet 'Samples'), CATDS: 4.4818399275614899E-3; n = 1
PDGFRB = settings: read-out: apparent Kd; compound concentrations: 100 nM and 1000 nM (sheet 'Samples'), CATDS: 6.5181238774795402E-3; n = 1
[1] = compound concentrations:100 nM and 1000 nM (sheet 'Samples')

**Q.** What does the source list for `CN1C[C@@H]2Cn3c(c(C4=C(c5cn(C)c6ccccc56)C(=O)NC4=O)c4ccccc43)C[C@H]2C1.Cl` [RO0320234-001]?
**A.** potency estimated from few doses (AXL; [1]): 1340 nM; potency estimated from few doses (CSK; [1]): 552 nM; potency estimated from few doses (EPHA1; [1]): 368 nM; potency estimated from few doses (EPHB3; [1]): 1030 nM; potency estimated from few doses (FYN; [1]): 209 nM; potency estimated from few doses (LYN; [1]): 158 nM; potency estimated from few doses (MTOR; [1]): 186 nM; potency estimated from few doses (PIK3CG; [1]): 1400 nM; potency estimated from few doses (RIPK2; [1]): 407 nM; potency estimated from few doses (ULK1; [1]): 768 nM

**Q.** With `O=C1NC(=O)C(N2CCc3ccccc32)=C1c1ccccc1Cl` [SB-373598] as the compound, how does the potency estimated from few doses (AXL; [1]) read?
**A.** Its potency estimated from few doses is 775 nM.

**Q.** What about the potency estimated from few doses (CSK; [1]) of the same compound?
**A.** Its potency estimated from few doses is 273 nM.

**Q.** What about the potency estimated from few doses (EPHA1; [1]) of the same compound?
**A.** Its potency estimated from few doses is 207 nM.

**Q.** What about the potency estimated from few doses (EPHB3; [1]) of the same compound?
**A.** Its potency estimated from few doses is 549 nM.

**Q.** And the potency estimated from few doses (FYN; [1])?
**A.** The potency estimated from few doses was 250 nM.

**Q.** And the potency estimated from few doses (LYN; [1])?
**A.** The potency estimated from few doses was 210 nM.

**Q.** What about the potency estimated from few doses (MTOR; [1]) of the same compound?
**A.** The potency estimated from few doses was 461 nM.

**Q.** And the potency estimated from few doses (PIK3CG; [1])?
**A.** The potency estimated from few doses was 1110 nM.

**Q.** What about the potency estimated from few doses (RIPK2; [1]) of the same compound?
**A.** The potency estimated from few doses was 273 nM.

**Q.** And the potency estimated from few doses (ULK1; [1])?
**A.** Its potency estimated from few doses is 305 nM.

**Q.** And the potency estimated from few doses (ULK3; [1])?
**A.** The potency estimated from few doses was 1450 nM.

**Q.** With `Cl.NCc1ccc(-c2nc(-c3ccc(Cl)c(O)c3)c(-c3ccncc3)[nH]2)cc1` [SB-476429-A] as the compound, how does the potency estimated from few doses (RIPK2; [1]) read?
**A.** Its potency estimated from few doses is 22.7 nM.

**Q.** And the potency estimated from few doses (TGFBR2; [1])?
**A.** Its potency estimated from few doses is 1200 nM.

**Q.** `Cn1ncc2c(N)ncnc21` [SKF-18267] was tested. Which potency estimated from few doses (AXL; compound concentrations: 100 nM and 1000 nM (sheet 'Samples'), CATDS: 4.1647880989247304E-3) did it give?
**A.** Its potency estimated from few doses is 1210 nM.

**Q.** What about the potency estimated from few doses (CDC42BPA) of the same compound?
**A.** Its potency estimated from few doses is 1370 nM.

**Q.** And the potency estimated from few doses (CDC42BPG)?
**A.** Its potency estimated from few doses is 700 nM.

**Q.** What about the potency estimated from few doses (CDK9) of the same compound?
**A.** Its potency estimated from few doses is 974 nM.

**Q.** And the potency estimated from few doses (CIT; compound concentrations: 100 nM and 1000 nM (sheet 'Samples'), CATDS: 4.0396253783402704E-3)?
**A.** Its potency estimated from few doses is 1300 nM.

**Q.** And the potency estimated from few doses (CSK; compound concentrations: 100 nM and 1000 nM (sheet 'Samples'), CATDS: 4.6419413759929496E-3)?
**A.** The potency estimated from few doses was 948 nM.

**Q.** And the potency estimated from few doses (EPHA1; compound concentrations: 100 nM and 1000 nM (sheet 'Samples'), CATDS: 6.5055673029188101E-3)?
**A.** The potency estimated from few doses was 506 nM.

**Q.** And the potency estimated from few doses (EPHB3; compound concentrations: 100 nM and 1000 nM (sheet 'Samples'), CATDS: 3.3263666790724102E-3)?
**A.** The potency estimated from few doses was 2290 nM.

**Q.** And the potency estimated from few doses (FYN; compound concentrations: 100 nM and 1000 nM (sheet 'Samples'), CATDS: 7.0897882723323898E-3)?
**A.** Its potency estimated from few doses is 440 nM.

**Q.** And the potency estimated from few doses (IRAK3; CATDS: 5.6966714044827602E-3)?
**A.** The potency estimated from few doses was 636 nM.

**Q.** What about the potency estimated from few doses (LYN; compound concentrations: 100 nM and 1000 nM (sheet 'Samples'), CATDS: 5.9641678427723097E-3) of the same compound?
**A.** The potency estimated from few doses was 586 nM.

**Q.** What about the potency estimated from few doses (MTOR; compound concentrations: 100 nM and 1000 nM (sheet 'Samples'), CATDS: 1.26439105920185E-2) of the same compound?
**A.** Its potency estimated from few doses is 192 nM.

**Q.** And the potency estimated from few doses (PIK3CG; compound concentrations: 100 nM and 1000 nM (sheet 'Samples'), CATDS: 9.5970287600273298E-3)?
**A.** The potency estimated from few doses was 280 nM.

**Q.** What about the potency estimated from few doses (PRKG1; compound concentrations: 100 nM and 1000 nM (sheet 'Samples'), CATDS: 4.7487342618258797E-3) of the same compound?
**A.** The potency estimated from few doses was 904 nM.

**Q.** What about the potency estimated from few doses (ROCK1) of the same compound?
**A.** Its potency estimated from few doses is 1020 nM.

**Q.** And the potency estimated from few doses (ULK1; compound concentrations: 100 nM and 1000 nM (sheet 'Samples'), CATDS: 3.78452040785661E-3)?
**A.** The potency estimated from few doses was 1550 nM.

**Q.** What about the potency estimated from few doses (ULK3; compound concentrations: 100 nM and 1000 nM (sheet 'Samples'), CATDS: 5.6428686263863704E-3) of the same compound?
**A.** Its potency estimated from few doses is 647 nM.

**Q.** With `O=C1NC(=O)/C(=C/c2ccc3ncccc3c2)S1` [RO4603632-000] as the compound, how does the potency estimated from few doses (PIK3CG; compound concentrations: 100 nM and 1000 nM (sheet 'Samples'), CATDS: 0.208226533332634) read?
**A.** Its potency estimated from few doses is 948 nM.

**Q.** `COc1ccc(Nc2ncc(C#N)c(Nc3ccccc3C(N)=O)n2)cc1N1CCN(C)CC1.Cl` [GSK1558669A] was tested. Which potency estimated from few doses (FYN; compound concentrations: 100 nM and 1000 nM (sheet 'Samples'), CATDS: 8.8706126087949692E-3) did it give?
**A.** Its potency estimated from few doses is 276 nM.

**Q.** And the potency estimated from few doses (IRAK3; CATDS: 1.44351207371401E-2)?
**A.** The potency estimated from few doses was 72.7 nM.

**Q.** What about the potency estimated from few doses (LYN; compound concentrations: 100 nM and 1000 nM (sheet 'Samples'), CATDS: 6.9772111779179699E-3) of the same compound?
**A.** Its potency estimated from few doses is 724 nM.

**Q.** And the potency estimated from few doses (PDGFRB)?
**A.** Its potency estimated from few doses is 1030 nM.

**Q.** What about the potency estimated from few doses (ULK1; compound concentrations: 100 nM and 1000 nM (sheet 'Samples'), CATDS: 1.40188360119969E-2) of the same compound?
**A.** Its potency estimated from few doses is 77.8 nM.

**Q.** And the potency estimated from few doses (ULK3; compound concentrations: 100 nM and 1000 nM (sheet 'Samples'), CATDS: 2.8443328776369899E-2)?
**A.** The potency estimated from few doses was 20 nM.

**Q.** For `CCOC(=O)N1CCC(n2cnc(-c3ccc(F)cc3)c2-c2ccnc(N)n2)CC1` [SB-219952], which potency estimated from few doses (AXL; compound concentrations: 100 nM and 1000 nM (sheet 'Samples'), CATDS: 1.0061198930866599E-2) is on record?
**A.** The potency estimated from few doses was 853 nM.

**Q.** And the potency estimated from few doses (CSK; compound concentrations: 100 nM and 1000 nM (sheet 'Samples'), CATDS: 1.06273677269496E-2)?
**A.** Its potency estimated from few doses is 745 nM.

**Q.** What about the potency estimated from few doses (EPHA1; compound concentrations: 100 nM and 1000 nM (sheet 'Samples'), CATDS: 1.16401500305403E-2) of the same compound?
**A.** Its potency estimated from few doses is 603 nM.

**Q.** What about the potency estimated from few doses (EPHB3; compound concentrations: 100 nM and 1000 nM (sheet 'Samples'), CATDS: 9.5797280308489805E-3) of the same compound?
**A.** Its potency estimated from few doses is 971 nM.

**Q.** What about the potency estimated from few doses (RIPK2; compound concentrations: 100 nM and 1000 nM (sheet 'Samples'), CATDS: 1.44232329790909E-2) of the same compound?
**A.** Its potency estimated from few doses is 387 nM.

**Q.** And the potency estimated from few doses (ULK1; compound concentrations: 100 nM and 1000 nM (sheet 'Samples'), CATDS: 8.7591953148760202E-3)?
**A.** Its potency estimated from few doses is 1260 nM.

**Q.** And the potency estimated from few doses (ULK3; compound concentrations: 100 nM and 1000 nM (sheet 'Samples'), CATDS: 8.4106356024223894E-3)?
**A.** The potency estimated from few doses was 1430 nM.

**Q.** With `Cc1ccc(Nc2ccnc(Nc3ccc4c(c3)CS(=O)(=O)C4)n2)cc1O.Cl` [GW579362A] as the compound, how does the potency estimated from few doses (IRAK3; CATDS: 4.4859937900589397E-2) read?
**A.** Its potency estimated from few doses is 446 nM.

**Q.** What about the potency estimated from few doses (RIPK2; compound concentrations: 100 nM and 1000 nM (sheet 'Samples'), CATDS: 5.8804795040806997E-2) of the same compound?
**A.** The potency estimated from few doses was 261 nM.

**Q.** What about the potency estimated from few doses (TGFBR2; compound concentrations: 100 nM and 1000 nM (sheet 'Samples'), CATDS: 0.33092190258733201) of the same compound?
**A.** The potency estimated from few doses was 13.2 nM.

**Q.** And the potency estimated from few doses (ULK3; compound concentrations: 100 nM and 1000 nM (sheet 'Samples'), CATDS: 3.7183394564858599E-2)?
**A.** Its potency estimated from few doses is 681 nM.

**Q.** Which potency estimated from few doses (CIT; compound concentrations: 100 nM and 1000 nM (sheet 'Samples'), CATDS: 4.9718513038834899E-2) does the source give for `COc1cccc2c(-c3ccncc3)c(-c3ccc(F)cc3)nn12` [GW468513X] here?
**A.** The potency estimated from few doses was 539 nM.

**Q.** Which potency estimated from few doses (RIPK2; [1]) does the source give for `Cl.ON=C1CCc2cc(-c3nc(C4CCNCC4)[nH]c3-c3ccncc3)ccc21` [SB-614067-R] here?
**A.** The potency estimated from few doses was 320 nM.

**Q.** What does the source list for `CCn1c(-c2nonc2N)nc2c(C#CC(C)(C)O)nc(OCCN)cc21.CCn1c(-c2nonc2N)nc2c(C#CC(C)(C)O)nc(OCCN)cc21.Cl.Cl` [GSK902056A]?
**A.** potency estimated from few doses (CIT; [1]): 1340 nM; potency estimated from few doses (PRKG1; [1]): 1230 nM
